Residual activity data for 4 compounds are collected here from ChEMBL document CHEMBL2218924, “A broad activity screen in support of a chemogenomic map for kinase signalling research and drug discovery” (Biochem J, 2013).

Experiment [1] addresses T1, Muscle, skeletal receptor tyrosine-protein kinase (Homo sapiens) (UniProt O15146).
T1 sequence (whole entry): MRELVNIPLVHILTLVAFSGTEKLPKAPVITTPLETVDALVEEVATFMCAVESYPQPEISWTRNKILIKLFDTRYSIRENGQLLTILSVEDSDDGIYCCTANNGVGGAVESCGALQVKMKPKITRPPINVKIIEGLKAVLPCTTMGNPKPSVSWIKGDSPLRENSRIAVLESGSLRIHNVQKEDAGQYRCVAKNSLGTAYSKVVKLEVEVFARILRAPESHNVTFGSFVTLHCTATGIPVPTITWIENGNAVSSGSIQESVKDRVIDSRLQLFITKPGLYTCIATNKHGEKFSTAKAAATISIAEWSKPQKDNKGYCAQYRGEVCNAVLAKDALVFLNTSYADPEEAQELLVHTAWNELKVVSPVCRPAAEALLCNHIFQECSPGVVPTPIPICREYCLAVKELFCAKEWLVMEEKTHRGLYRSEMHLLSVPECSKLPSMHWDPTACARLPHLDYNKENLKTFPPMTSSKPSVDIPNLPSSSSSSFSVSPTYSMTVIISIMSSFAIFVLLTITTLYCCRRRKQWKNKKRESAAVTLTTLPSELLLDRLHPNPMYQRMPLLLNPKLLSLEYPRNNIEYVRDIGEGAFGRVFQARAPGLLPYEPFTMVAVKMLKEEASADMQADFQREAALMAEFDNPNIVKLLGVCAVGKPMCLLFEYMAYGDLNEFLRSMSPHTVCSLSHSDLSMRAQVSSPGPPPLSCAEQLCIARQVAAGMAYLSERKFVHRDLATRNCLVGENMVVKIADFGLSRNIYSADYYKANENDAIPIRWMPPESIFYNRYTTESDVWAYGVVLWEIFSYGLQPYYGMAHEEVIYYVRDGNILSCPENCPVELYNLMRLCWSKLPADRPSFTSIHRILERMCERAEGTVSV
As to conditions: at 1 µM.

Experiment [2] deals with T1, Muscle, skeletal receptor tyrosine-protein kinase (Homo sapiens). Conditions: at 10 µM.
Experiment [3] deals with T2, Serine/threonine-protein kinase Nek11 (Homo sapiens) (UniProt Q8NG66).
T2 sequence (whole entry): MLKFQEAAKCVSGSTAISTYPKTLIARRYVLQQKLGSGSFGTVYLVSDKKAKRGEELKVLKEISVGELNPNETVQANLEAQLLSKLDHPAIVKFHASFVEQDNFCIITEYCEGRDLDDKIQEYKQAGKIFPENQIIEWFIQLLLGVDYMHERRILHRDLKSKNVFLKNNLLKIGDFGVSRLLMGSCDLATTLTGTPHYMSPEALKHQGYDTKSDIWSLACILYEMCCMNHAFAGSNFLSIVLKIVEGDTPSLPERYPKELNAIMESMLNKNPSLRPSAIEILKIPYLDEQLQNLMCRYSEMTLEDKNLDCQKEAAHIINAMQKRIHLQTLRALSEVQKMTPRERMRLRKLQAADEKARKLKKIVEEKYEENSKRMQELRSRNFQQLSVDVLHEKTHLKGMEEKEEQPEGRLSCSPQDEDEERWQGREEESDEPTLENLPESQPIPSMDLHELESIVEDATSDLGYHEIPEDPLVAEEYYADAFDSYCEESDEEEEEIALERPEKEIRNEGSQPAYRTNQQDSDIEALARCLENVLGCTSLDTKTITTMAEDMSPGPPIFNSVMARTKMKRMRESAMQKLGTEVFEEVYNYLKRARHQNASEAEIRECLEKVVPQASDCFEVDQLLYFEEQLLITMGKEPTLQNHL
Conditions: at 1 µM.

The target in experiment [4] is T2, Serine/threonine-protein kinase Nek11 (Homo sapiens). Conditions: at 10 µM.
For experiment [5], the target named is T3, Serine/threonine-protein kinase Nek2 (Homo sapiens) (UniProt P51955).
T3 sequence (whole entry): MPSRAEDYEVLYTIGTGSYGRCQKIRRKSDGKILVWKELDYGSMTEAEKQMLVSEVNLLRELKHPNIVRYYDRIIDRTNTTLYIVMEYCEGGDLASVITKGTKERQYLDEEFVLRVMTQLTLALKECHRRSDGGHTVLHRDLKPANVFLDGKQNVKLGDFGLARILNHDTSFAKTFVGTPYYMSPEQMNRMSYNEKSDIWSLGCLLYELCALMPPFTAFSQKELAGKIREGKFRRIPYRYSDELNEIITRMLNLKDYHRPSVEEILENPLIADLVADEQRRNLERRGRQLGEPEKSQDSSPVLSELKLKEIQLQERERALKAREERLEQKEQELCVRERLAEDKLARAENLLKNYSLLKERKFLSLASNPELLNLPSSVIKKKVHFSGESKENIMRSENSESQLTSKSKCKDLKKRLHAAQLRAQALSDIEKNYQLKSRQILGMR
Conditions: at 1 µM.

Experiment [6] has as its target T3, Serine/threonine-protein kinase Nek2 (Homo sapiens). Conditions: at 10 µM.
For experiment [7], the target named is T4, Serine/threonine-protein kinase Nek3 (Homo sapiens) (UniProt P51956).
T4 sequence (whole entry): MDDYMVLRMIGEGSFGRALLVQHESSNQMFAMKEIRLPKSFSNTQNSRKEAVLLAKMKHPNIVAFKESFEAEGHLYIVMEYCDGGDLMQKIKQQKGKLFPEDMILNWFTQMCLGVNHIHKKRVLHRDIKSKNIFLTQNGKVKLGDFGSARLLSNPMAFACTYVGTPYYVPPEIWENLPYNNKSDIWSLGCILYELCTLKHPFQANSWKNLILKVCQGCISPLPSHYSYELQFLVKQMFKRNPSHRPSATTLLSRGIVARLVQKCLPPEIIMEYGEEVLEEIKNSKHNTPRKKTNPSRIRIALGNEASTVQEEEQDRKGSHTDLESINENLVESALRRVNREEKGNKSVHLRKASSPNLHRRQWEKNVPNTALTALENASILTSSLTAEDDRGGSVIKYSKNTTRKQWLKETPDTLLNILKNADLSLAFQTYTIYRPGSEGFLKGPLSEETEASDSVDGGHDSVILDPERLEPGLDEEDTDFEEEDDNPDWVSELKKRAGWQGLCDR
Conditions: at 1 µM.

The target in experiment [8] is T4, Serine/threonine-protein kinase Nek3 (Homo sapiens). As to conditions: at 10 µM.
In experiment [9] the target is Serine/threonine-protein kinase tousled-like 2 (Homo sapiens) (UniProt Q86UE8). As to conditions: at 1 µM.
Serine/threonine-protein kinase tousled-like 2 (Homo sapiens), sequence (Q86UE8 whole entry, looked up): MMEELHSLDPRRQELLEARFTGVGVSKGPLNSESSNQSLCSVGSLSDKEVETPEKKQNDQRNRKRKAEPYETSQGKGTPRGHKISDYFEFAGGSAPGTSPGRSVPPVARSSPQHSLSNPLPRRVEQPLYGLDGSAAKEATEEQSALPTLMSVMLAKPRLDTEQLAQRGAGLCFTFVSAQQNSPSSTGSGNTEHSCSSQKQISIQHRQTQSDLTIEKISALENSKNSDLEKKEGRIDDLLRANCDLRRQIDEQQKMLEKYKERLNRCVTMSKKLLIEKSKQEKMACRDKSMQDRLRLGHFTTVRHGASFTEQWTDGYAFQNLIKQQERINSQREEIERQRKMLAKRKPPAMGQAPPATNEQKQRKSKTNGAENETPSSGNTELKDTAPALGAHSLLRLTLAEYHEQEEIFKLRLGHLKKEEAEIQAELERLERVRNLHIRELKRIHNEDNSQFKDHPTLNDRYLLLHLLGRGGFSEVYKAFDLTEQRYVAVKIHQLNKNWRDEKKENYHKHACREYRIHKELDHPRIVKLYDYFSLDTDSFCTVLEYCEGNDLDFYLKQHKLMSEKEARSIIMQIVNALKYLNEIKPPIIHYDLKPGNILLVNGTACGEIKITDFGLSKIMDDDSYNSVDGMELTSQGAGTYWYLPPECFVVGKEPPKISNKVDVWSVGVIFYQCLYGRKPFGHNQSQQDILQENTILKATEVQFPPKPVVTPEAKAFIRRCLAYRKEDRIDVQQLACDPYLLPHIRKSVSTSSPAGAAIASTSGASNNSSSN
For experiment [10] the target is unchanged. Conditions: at 10 µM.
The target in experiment [11] is T5, Testis-specific serine/threonine-protein kinase 1 (Homo sapiens) (UniProt Q9BXA7).
T5 sequence (whole entry): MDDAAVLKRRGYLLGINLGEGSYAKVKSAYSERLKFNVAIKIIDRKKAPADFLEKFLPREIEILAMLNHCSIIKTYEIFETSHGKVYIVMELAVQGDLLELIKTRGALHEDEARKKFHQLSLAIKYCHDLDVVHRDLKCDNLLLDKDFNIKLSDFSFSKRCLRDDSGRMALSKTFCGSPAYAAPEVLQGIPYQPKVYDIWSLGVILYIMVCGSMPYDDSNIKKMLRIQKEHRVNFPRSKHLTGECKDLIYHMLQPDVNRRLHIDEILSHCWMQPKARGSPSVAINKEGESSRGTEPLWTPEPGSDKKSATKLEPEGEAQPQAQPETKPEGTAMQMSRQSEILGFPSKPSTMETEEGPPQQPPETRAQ
As to conditions: at 1 µM.

The target of experiment [12] is T5, Testis-specific serine/threonine-protein kinase 1 (Homo sapiens). Conditions: at 10 µM.
Experiment [13] has as its target T6, Testis-specific serine/threonine-protein kinase 2 (Homo sapiens) (UniProt Q96PF2).
T6 sequence (whole entry): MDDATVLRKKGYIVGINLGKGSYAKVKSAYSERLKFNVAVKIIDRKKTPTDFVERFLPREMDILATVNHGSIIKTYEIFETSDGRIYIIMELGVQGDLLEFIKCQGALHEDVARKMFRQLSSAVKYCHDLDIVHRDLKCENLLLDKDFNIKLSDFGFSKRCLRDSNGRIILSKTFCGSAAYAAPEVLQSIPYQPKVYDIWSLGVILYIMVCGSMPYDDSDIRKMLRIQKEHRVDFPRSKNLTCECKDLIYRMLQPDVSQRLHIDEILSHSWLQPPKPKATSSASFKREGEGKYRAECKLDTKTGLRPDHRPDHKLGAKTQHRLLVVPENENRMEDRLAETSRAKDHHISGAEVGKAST
Conditions: at 10 µM.

Experiment [14] has as its target T7, Tyrosine-protein kinase Tec (Homo sapiens) (UniProt P42680).
T7 sequence (whole entry): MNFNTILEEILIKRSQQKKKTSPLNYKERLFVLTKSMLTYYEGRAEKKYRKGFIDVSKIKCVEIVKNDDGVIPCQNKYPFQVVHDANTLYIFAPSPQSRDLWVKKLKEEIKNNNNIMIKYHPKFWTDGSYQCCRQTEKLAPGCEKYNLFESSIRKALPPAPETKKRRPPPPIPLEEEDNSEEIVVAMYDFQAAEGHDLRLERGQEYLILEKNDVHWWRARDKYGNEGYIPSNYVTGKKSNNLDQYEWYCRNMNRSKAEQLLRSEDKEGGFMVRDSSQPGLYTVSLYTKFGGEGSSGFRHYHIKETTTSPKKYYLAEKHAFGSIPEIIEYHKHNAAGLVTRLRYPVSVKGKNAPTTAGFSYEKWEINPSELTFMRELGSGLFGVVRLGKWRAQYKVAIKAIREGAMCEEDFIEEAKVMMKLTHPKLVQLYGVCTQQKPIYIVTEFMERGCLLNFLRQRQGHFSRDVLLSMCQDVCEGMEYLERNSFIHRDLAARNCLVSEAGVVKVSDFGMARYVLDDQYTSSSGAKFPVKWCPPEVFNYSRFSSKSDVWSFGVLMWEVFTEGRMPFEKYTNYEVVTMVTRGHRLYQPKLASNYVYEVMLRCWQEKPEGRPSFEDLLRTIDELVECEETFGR
As to conditions: at 1 µM.

Experiment [15] addresses T7, Tyrosine-protein kinase Tec (Homo sapiens). Conditions: at 10 µM.
For experiment [16], the target named is Angiopoietin-1 receptor (Homo sapiens) (UniProt Q02763). As to conditions: at 1 µM.
Angiopoietin-1 receptor (Homo sapiens), sequence (Q02763 whole entry): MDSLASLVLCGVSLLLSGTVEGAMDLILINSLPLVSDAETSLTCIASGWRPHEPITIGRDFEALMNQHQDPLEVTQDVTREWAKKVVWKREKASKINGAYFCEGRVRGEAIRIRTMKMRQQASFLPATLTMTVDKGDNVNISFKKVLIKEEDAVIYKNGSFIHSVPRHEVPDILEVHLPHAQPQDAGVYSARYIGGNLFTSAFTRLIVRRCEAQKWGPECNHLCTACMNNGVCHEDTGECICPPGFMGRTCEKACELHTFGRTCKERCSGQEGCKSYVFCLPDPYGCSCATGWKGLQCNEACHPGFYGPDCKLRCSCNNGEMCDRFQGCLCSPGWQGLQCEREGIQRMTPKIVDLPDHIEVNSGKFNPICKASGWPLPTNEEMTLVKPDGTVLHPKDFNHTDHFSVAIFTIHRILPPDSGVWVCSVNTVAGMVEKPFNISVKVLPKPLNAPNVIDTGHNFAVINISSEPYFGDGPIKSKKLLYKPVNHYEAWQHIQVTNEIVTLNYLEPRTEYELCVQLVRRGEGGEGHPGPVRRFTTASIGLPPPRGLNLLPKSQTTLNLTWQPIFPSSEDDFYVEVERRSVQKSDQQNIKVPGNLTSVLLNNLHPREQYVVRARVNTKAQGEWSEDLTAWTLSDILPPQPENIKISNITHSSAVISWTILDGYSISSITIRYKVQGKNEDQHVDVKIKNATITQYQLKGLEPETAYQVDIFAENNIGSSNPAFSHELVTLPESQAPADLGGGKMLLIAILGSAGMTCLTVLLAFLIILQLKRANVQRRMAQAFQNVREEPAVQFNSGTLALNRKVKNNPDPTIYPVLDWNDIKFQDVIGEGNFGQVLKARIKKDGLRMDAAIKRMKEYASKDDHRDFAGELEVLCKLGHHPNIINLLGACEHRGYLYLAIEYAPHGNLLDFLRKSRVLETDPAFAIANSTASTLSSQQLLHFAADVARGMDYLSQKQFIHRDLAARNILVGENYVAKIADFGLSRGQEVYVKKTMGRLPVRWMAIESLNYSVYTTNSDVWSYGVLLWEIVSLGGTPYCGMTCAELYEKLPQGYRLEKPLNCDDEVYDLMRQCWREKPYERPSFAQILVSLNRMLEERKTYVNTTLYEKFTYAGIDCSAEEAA
The target is the same in experiment [17]. As to conditions: at 10 µM.
For experiment [18], the target named is High affinity nerve growth factor receptor (Homo sapiens) (UniProt P04629). Conditions: at 1 µM.
High affinity nerve growth factor receptor (Homo sapiens), sequence (P04629 33-796 limits assumed): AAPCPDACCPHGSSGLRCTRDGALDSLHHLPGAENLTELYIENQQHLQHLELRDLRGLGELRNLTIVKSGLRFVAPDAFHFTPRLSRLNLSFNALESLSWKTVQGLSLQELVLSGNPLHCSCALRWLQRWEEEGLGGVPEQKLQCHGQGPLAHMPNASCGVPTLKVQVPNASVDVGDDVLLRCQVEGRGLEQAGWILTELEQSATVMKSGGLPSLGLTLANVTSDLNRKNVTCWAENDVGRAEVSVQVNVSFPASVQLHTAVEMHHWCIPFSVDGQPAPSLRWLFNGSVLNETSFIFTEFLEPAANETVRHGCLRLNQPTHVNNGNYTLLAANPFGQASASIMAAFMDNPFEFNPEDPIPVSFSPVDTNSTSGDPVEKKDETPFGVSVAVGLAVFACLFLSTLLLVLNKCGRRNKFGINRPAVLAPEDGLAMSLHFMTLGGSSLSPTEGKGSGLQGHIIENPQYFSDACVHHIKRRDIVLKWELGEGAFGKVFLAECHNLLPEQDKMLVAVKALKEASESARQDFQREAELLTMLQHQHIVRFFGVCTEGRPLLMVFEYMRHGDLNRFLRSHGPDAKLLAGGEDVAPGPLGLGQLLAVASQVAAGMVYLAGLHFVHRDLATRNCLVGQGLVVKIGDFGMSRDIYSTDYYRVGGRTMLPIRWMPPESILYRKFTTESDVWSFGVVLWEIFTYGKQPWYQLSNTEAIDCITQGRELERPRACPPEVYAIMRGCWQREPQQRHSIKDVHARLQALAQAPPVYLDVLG
For experiment [19] the target is unchanged. Conditions: at 10 µM.
For experiment [20], the target named is BDNF/NT-3 growth factors receptor (Homo sapiens) (UniProt Q16620). Conditions: at 1 µM.
BDNF/NT-3 growth factors receptor (Homo sapiens), sequence (Q16620 32-822 limits assumed): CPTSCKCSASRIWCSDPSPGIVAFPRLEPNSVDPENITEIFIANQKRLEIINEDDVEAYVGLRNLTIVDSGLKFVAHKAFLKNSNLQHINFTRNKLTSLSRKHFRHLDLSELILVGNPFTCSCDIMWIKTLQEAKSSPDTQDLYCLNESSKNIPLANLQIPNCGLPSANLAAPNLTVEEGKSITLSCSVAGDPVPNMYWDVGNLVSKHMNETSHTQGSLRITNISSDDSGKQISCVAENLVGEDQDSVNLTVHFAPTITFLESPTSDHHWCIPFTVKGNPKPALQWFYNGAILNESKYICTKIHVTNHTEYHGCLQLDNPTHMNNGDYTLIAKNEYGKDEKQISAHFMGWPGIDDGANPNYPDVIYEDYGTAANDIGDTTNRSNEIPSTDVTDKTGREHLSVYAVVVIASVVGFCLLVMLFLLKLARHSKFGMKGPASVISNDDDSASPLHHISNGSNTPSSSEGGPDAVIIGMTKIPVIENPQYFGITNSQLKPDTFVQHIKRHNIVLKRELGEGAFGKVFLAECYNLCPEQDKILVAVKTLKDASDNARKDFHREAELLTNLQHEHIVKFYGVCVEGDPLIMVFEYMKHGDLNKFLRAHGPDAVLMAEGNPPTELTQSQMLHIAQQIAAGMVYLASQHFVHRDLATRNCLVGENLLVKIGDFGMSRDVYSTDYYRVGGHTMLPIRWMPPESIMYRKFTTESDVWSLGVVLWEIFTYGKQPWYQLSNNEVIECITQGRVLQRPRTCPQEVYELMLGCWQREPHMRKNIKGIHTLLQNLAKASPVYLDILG

The residual activity is the signal under treatment as a percentage of the control signal. As for `COc1cc2ncnc(Nc3ccc(O)c(Br)c3)c2cc1OC`, the residual activity stood at 77% in experiment [1]; 63% in experiment [2]; 50% in experiment [3]; 64% in [4]; 73% in experiment [5]; 83% in experiment [6]. The residual activity in experiment [7] stood at 106%; in experiment [8], 81%; in [9], 86%; in experiment [10] it was 76%; in experiment [11], 87%; in [12] it was 62%. In addition, the residual activity in [13] is 91%; in [14], 76%; in experiment [15], 34%; in experiment [16] it was 61%; in experiment [17], 53%; in experiment [18], 82%. Also, the residual activity is 44% in experiment [19] and 110% in experiment [20].

Turning to `COc1cc2ncnc(Nc3ccc(Oc4ccccc4)cc3)c2cc1OC`, the residual activity in experiment [1] came to 71%; in [2], 73%; in experiment [3], 100%; in experiment [4], 105%; in [5], 92%; in experiment [6], 96%. Further, the residual activity in [7] was 106%; in [8], 97%; in [9], 106%; in experiment [10], 98%; in [11], 95%; in experiment [12], 93%. For the same compound, the residual activity in experiment [13] stood at 111%; in experiment [14] it was 40%; in [15], 10%; in experiment [18], 135%; in experiment [19], 82%; in [20] it was 102%.

As to `c1ccc(-c2n[nH]c3c2oc2ccccc23)cc1`, the residual activity came to 14% in [1]; 0% in [2]; 91% in [5]; 99% in experiment [6]; 98% in [9]; 86% in [10]. The residual activity was determined as 82% in experiment [12]; 96% in experiment [13]; 76% in [15]; 83% in experiment [16]; 58% in [17]; 32% in experiment [18]. Moreover, the residual activity in experiment [19] was found to be 2%; in experiment [20], 45%.

As for `N#CC(C#N)=C(N)/C(C#N)=C/c1ccc(O)cc1`, the residual activity in experiment [2] amounted to 82%; in experiment [3], 75%; in experiment [4] it was 97%; in experiment [5] it was 91%; in [6], 100%; in experiment [9] it was 100%. Moreover, the residual activity worked out at 95% in experiment [10]; 98% in experiment [11]; 96% in experiment [12]; 90% in experiment [14]; 88% in [15]; 84% in experiment [16]. For the same compound, the residual activity is 74% in [17], 121% in [18], 119% in experiment [19] and 99% in [20].
